PLK1 PBD block: PLK1 (human) polo-box domain binding inhibition. P53350. Plk1 PBD binding of FITC phosphopeptide, fluorescence polarization. Potency, µM, without a hit: max response, negative = inhibition, hits mostly inhibitors. actives 2.8% (n = 360,000). AID 720504; further: series mostly up to about 57 µM; on the % scale 0 is the no-effect control and ±100 the full control effect; nearly all actives have a fitted effect of over 65% in size
JMJD2A Tudor: JMJD2A Tudor domain (human) inhibition; O75164; AID 504339; actives 4.4% (n = 390,000); Potency, µM (titrated, usually from 114 µM), without a hit: top-dose activity change, negative = inhibition, usual class: inhibitors; AlphaScreen JMJD2A-Tudor / H3K4me3 peptide binding; further: on the % scale 0 is the no-effect control and ±100 the full control effect; nearly all actives have a fitted effect of over 50% in size
Target sequence (O75164 whole entry, looked up, the tested form may be a part): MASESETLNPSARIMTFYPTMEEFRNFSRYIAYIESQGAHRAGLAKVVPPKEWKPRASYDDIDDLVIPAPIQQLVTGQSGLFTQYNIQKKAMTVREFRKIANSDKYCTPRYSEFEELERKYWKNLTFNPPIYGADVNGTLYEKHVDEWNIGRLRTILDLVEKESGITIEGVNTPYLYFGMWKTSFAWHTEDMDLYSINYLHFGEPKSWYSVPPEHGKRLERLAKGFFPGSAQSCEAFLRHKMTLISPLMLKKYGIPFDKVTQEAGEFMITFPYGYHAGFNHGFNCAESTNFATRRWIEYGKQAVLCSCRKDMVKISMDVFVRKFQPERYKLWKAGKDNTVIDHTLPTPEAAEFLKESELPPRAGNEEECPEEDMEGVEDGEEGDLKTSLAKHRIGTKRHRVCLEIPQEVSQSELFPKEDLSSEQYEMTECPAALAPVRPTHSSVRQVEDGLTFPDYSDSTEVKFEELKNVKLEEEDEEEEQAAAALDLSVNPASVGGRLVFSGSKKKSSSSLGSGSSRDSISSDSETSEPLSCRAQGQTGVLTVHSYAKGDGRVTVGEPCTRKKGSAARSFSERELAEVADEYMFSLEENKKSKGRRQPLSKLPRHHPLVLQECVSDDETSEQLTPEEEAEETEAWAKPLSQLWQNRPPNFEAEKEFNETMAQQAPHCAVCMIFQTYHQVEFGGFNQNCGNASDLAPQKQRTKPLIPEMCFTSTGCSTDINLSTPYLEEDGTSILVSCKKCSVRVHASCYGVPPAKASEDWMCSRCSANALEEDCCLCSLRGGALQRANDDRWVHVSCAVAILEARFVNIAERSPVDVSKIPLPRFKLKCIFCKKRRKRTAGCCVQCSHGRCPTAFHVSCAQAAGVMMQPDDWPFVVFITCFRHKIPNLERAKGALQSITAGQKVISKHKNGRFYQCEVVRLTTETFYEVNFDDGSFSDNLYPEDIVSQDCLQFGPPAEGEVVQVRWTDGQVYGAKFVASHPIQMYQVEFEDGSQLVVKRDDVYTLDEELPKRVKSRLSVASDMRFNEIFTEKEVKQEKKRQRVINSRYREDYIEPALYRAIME
HP1b binding inh: inhibitors of HP1-beta chromodomain binding to methylated histone tails. P83916. AlphaScreen HP1-beta / biotin-H3K9me3 peptide binding. Potency, µM (doses to about 114 µM), without a hit: at the top dose activity change, negative = inhibition, most hits filed as inhibitors. actives 0.56% (n = 390,000). AID 540317; further: nearly all actives have a fitted effect of over 70% in size
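AlphaScreen: HP1-beta (50 nM) preformed 30 min with biotin-H3(1-18)K9me3 peptide (50 nM) in PBS pH 7.4, 0.01% Tween-20. Compound added for 30 min at RT, then streptavidin donor/nickel chelate acceptor beads (10 ug/mL) for 30 min.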
BAZ2B block: BAZ2B (human) inhibition; Q9UIF8; AlphaScreen BAZ2B-H3K14Ac peptide displacement; Potency, µM (top dose mostly 114 µM), for inactives: top-dose activity change, negative = inhibition, actives largely listed as inhibitors; actives 4.4% (n = 360,000); AID 504333; further: on the % scale 0 is the no-effect control and ±100 the full control effect; nearly all actives have a fitted effect of over 60% in size
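In this displacement format the biotinylated H3(5-23) peptide acetylated at Lys14 serves as ligand at 50 nM, with BAZ2B at 50 nM in PBS pH 7.4 containing 0.01% Tween-20. Donor and acceptor beads are 10 ug/mL final.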
ALOX12 inh: ALOX12 (human) lipoxygenase inhibition; P18054; AID 1671190; actives 1.1% (n = 580,000); purified 12hLO, xylenol orange hydroperoxide absorbance; Potency, µM (top dose mostly 108 µM), inactives show at the highest dose activity change, negative = inhibition, hits mostly inhibitors; further: on the % scale 0 is the no-effect control and ±100 the full control effect
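Purified human 12hLO (150 nM final) in 25 mM Hepes, 0.01% Triton X-100, pH 7.0 was preincubated 15 min at room temperature with compound. Then 40 uM arachidonic acid was added, 30 min. Hydroperoxide was read by Fe-XO absorbance ratio 573/405 nm.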
G9a block: G9a (human) methyltransferase inhibition; G9a H3K9 monomethylation, AlphaScreen, 2 h; actives 8.8% (n = 350,000); Q96KQ7; Potency, µM (series often up to 102 µM), for inactives: top-dose activity, negative = inhibition, hits mostly inhibitors; further: on the % scale 0 is the no-effect control and ±100 the full control effect; nearly all actives have a fitted effect of over 75% in size
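Quantitative HTS format: methyltransferase activity on a biotin-tagged H3K9 peptide is measured by AlphaScreen, using a rabbit anti-monomethyl-H3K9 antibody with streptavidin donor and anti-IgG acceptor beads. Final levels are 20 nM enzyme, 500 nM peptide, 20 uM SAM; 2 h RT.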
* = called active by the depositor; [ ] = dose if it differs, or a comment. This is a sample that favours compounds with a hit; in the whole collection about 9% have one here. The call rests on the fitted dose curve; in most records, active means well fitted curve in the direction sought with a large enough effect; inconclusive means small, poorly fitted or top-dose-only effect, or another doubt; inactive means no such curve, though single readings can be large; an effect the other way counts as inactive or inconclusive. Potency means the concentration at half of the fitted maximal effect.

Screening Cc1ccc(C(=O)Nc2nc(-c3ccccn3)cs2)o1 returned PLK1 PBD block -22.5%, JMJD2A Tudor 50.1µM*, HP1b binding inh 27.1%, BAZ2B block 17.8µM*, ALOX12 inh 5.7% and G9a block inconclusive.
Screening CCCN(CCC)C(=O)C1CCC(CNS(=O)(=O)c2cccc3nsnc23)CC1 (stereo not given) returned PLK1 PBD block -8.5%, JMJD2A Tudor -8.9%, HP1b binding inh 65.3%, BAZ2B block -5.6%, ALOX12 inh 3.9% and G9a block 3.6%.
O=C(Nc1cccs1)OCCN1CCN(Cc2ccccc2)CCC1=O was read as PLK1 PBD block -2.2%, JMJD2A Tudor -13.5%, HP1b binding inh 35.3%, BAZ2B block 1.3%, ALOX12 inh -6.6% and G9a block 44.7µM*.
`O=C(O)/C(=C\c1ccc2ccccc2c1)c1cccc2ccccc12` gave PLK1 PBD block 21.2µM*, JMJD2A Tudor -18.9%, HP1b binding inh 28.1% and ALOX12 inh inconclusive.
For COc1ccccc1CN1CCN(C(=O)c2ccco2)CC1 the results were PLK1 PBD block -4.5%, JMJD2A Tudor 1µM*, HP1b binding inh 50.1µM*, BAZ2B block inconclusive, ALOX12 inh inconclusive and G9a block 22.4µM*.
CC[C@H](C)Cc1cn([C@@H](CCCCN)C(=O)NCCCCCCCCCCC(=O)N2CCNCC2)nn1 was read as PLK1 PBD block -9.0%, JMJD2A Tudor -23.2%, HP1b binding inh 22.8%, BAZ2B block -4.4%, ALOX12 inh -16.7% and G9a block 17.7%[2.33 µM].
Cc1ccc(S(=O)(=O)N2CCN(C(=O)c3ccccn3)CC2)c(C)c1 was read as PLK1 PBD block 0.4%, JMJD2A Tudor -8.6%, HP1b binding inh 55.3%, ALOX12 inh -1.1% and G9a block -24.2%.
For Cc1cc(C)c(S(=O)(=O)Nc2cccc(-c3cn4ccccc4n3)c2)c(C)c1 the results were JMJD2A Tudor 5.01µM*, HP1b binding inh 45.2%, BAZ2B block -27.5%, ALOX12 inh -11.4% and G9a block -36.3%[59 µM].
Screening CCOc1ccccc1NC(=O)/C(C#N)=C/c1c(C)nn(-c2ccccc2)c1Cl returned PLK1 PBD block 0.0%, JMJD2A Tudor 44.7µM*, HP1b binding inh 12.0%, BAZ2B block -3.2%, ALOX12 inh 2.8% and G9a block 2.2%[59 µM].
`COc1ccc(S(=O)(=O)Nc2cc(C(=O)NCCC(C)C)ccc2N2CCOCC2)cc1` gave PLK1 PBD block -1.4%, JMJD2A Tudor -11.7%, HP1b binding inh 39.4%, BAZ2B block -30.0%, ALOX12 inh 23.3% and G9a block 50.1µM*.
COc1ccc(C2NC(=O)NC(C)=C2C(=O)OC2CCCCC2)cc1 (stereo not given) was read as PLK1 PBD block -2.2% and ALOX12 inh -11.0%.
c1ccc(Nc2nc(NCC3CCCO3)c3ccccc3n2)cc1 (stereo not given) was read as PLK1 PBD block -16.6%, JMJD2A Tudor -25.1%, HP1b binding inh 32.8%, BAZ2B block -38.7%, ALOX12 inh 44.7µM* and G9a block -38.2%.
COc1ccc(N2CCN(C(=O)c3ccc4c(c3)NC(=O)C(CSCc3c(F)cccc3Cl)N4)CC2)cc1 (stereo not given) was read as BAZ2B block -33.4%[57.1 µM] and G9a block 31.6µM*.
Screening COCCNC(=O)CN1C(=O)COc2ccc(Cl)cc21 returned PLK1 PBD block -2.9%, JMJD2A Tudor -2.1%, HP1b binding inh 41.3%, BAZ2B block -24.0%, ALOX12 inh -3.1% and G9a block -2.6%.
`CC(/C=N/Nc1nncc(=O)[nH]1)=C\c1ccccc1` gave PLK1 PBD block -17.6%, JMJD2A Tudor -4.9%, HP1b binding inh 17.5%, BAZ2B block -1.3%, ALOX12 inh 12.4% and G9a block -6.4%.
`COc1ccccc1C(=O)NNC(=S)NC(=O)c1ccco1` gave PLK1 PBD block -16.5%, JMJD2A Tudor -29.0%, HP1b binding inh 23.6%, BAZ2B block 7.1%, ALOX12 inh -29.6% and G9a block 28.2µM*.
O=C1c2nc3cc(-c4ccco4)[nH]n3c(=O)c2CN1Cc1ccccc1 was read as PLK1 PBD block -16.9%, JMJD2A Tudor -11.8%, HP1b binding inh 29.2%, BAZ2B block inconclusive, ALOX12 inh 22.4µM* and G9a block inconclusive.
Screening CCc1ccc(N2CC(C(=O)OCC(=O)Nc3ccc(C#N)cc3)CC2=O)cc1 (stereo not given) returned PLK1 PBD block -9.3%, JMJD2A Tudor -8.1%, HP1b binding inh 46.1%, BAZ2B block -3.4%, ALOX12 inh inconclusive and G9a block -13.8%[59 µM].
Screening CC(Nc1nc(Nc2ccc(F)cc2)nc(SCC(N)=O)n1)c1ccccc1 (stereo not given) returned PLK1 PBD block -7.9%, JMJD2A Tudor -34.5%, HP1b binding inh -6.3%, BAZ2B block -30.4%, ALOX12 inh inconclusive and G9a block 20.7%[0.501 µM].
CN(C)CC1CCC/C(=C/c2ccc(Cl)cc2)C1=O (stereo not given) was read as PLK1 PBD block 5.97µM*, JMJD2A Tudor -19.4%, HP1b binding inh 33.1% and ALOX12 inh 35.5µM*.
Cn1c(CNc2ccccn2)c(C#N)c2ccccc21 was read as PLK1 PBD block -4.9%, JMJD2A Tudor -7.5%, HP1b binding inh 25.8%, BAZ2B block 2.6%, ALOX12 inh -1.0% and G9a block 4.3%[59 µM].
COc1cc(NS(=O)(=O)c2ccc(NC(=S)NC(=O)c3sc4ccccc4c3Cl)cc2)nc(OC)n1 was read as PLK1 PBD block inconclusive, JMJD2A Tudor -33.1%, HP1b binding inh inconclusive, BAZ2B block 50.1µM*, ALOX12 inh -23.9% and G9a block inconclusive.
C/C(N)=C(/C#N)C(=O)CSc1cc(Cl)ccc1Cl was read as PLK1 PBD block -7.0%, JMJD2A Tudor -7.1%, HP1b binding inh 27.8%, BAZ2B block -18.4%, ALOX12 inh 0.1% and G9a block inconclusive.
Screening CC1CCN(C(=S)c2cn(Cc3cccc(F)c3)c3ccccc23)CC1 returned PLK1 PBD block -18.9%, JMJD2A Tudor -35.1%, HP1b binding inh -6.2%[57 µM], BAZ2B block inconclusive, ALOX12 inh 44.7µM* and G9a block -11.1%[59 µM].
For CCCCN(C(=O)CSc1nnc(-c2ccc(OC)cc2)n1C(C)C)c1c(N)n(Cc2ccccc2)c(=O)[nH]c1=O the results were PLK1 PBD block 1.6%, JMJD2A Tudor -14.5%, HP1b binding inh 31.9%, BAZ2B block -27.9%, ALOX12 inh -17.0% and G9a block 10µM*.
`CCOC(=O)CC(NC(=O)c1cc2cc(Cl)cc(Cl)c2oc1=O)c1cccc([N+](=O)[O-])c1` (stereo not given) gave PLK1 PBD block 1.5%, JMJD2A Tudor -27.4%, HP1b binding inh -1.8%, BAZ2B block 3.4%, ALOX12 inh -18.3% and G9a block 16.9%.
Screening Cc1ccc(NS(=O)(=O)c2ccc(N3C(=O)CCC3=O)cc2)cc1 returned PLK1 PBD block -6.1%, JMJD2A Tudor 30.2%, HP1b binding inh 29.5%, BAZ2B block -0.3%, ALOX12 inh -5.0% and G9a block 50.1µM*.
C=CCNC(=O)Nc1nc2c(s1)C[C@]1(C)CC[C@@H]3[C@H](OC(=O)[C@H]3C)[C@H]1[C@@H]2C was read as ALOX12 inh -11.0%[176 µM].
